PubChem BioAssay AID651551 (Sanford-Burnham Center for Chemical Genomics, 2012)

Experiment: GAPDH versus PEG-3 reporter suppression – cell-based, luminescence, counter-screen for PEG-3 promoter inhibitor project, SAR follow-up (AID 651551)
Conditions: HeLa PEG-Prom / GAPDH luciferase reporter, 6 or 24 h, run 1, 6 h; at 99 µM (top of the series)

| SMILES | inhibition % (higher = more inhibition) [%] |
| --- | --- |
| O=C(Nc1nc(-c2ccccc2)cs1)c1nn(-c2ccccc2)c(=O)c2ccccc12 | 32.8 |
| CCCn1nc(C(=O)Nc2nc(-c3ccncc3)cs2)c2ccccc2c1=O | 44.4 |
| CCn1cc(C(=O)NCc2ccco2)c(=O)c2cc(S(=O)(=O)N3CCCC3)ccc21 | 37.8 |
| COc1ccc(Cl)cc1Nc1nc(-c2sc(NC(=O)c3ccccc3)nc2C)cs1 | 44.4 |
| Cc1cc(NC(=O)c2cccc(C)c2C)n(-c2nc3ccccc3[nH]2)n1 | 13.7 |
| CCn1nc(C(=O)Nc2nc(-c3ccccn3)cs2)c2ccccc2c1=O | 38.3 |
| COc1ccc(-n2nc(C(=O)NCC(=O)Nc3cc(OC)c(OC)c(OC)c3)c3ccccc3c2=O)cc1OC | 29.5 |
| Cc1nc(NC(=O)c2ccccc2)sc1-c1csc(Nc2ccccc2Cl)n1 | 32 |
| Cc1nc(NC(=O)c2ccccc2)sc1-c1csc(Nc2ccccc2)n1 | 81.9 |
| O=C(Nc1nc2ccccc2s1)c1nn(-c2ccccc2)c(=O)c2ccccc12 | 27 |
| CCCn1nc(C(=O)Nc2nc3ccccc3s2)c2ccccc2c1=O | 42.8 |
| Cc1nc(NC(=O)c2ccccc2)sc1-c1csc(Nc2cccc(Cl)c2C)n1 | 27 |
| Cc1cc(NC(=O)c2ccccc2C)n(-c2nc3ccccc3[nH]2)n1 | 44.4 |
| Cc1cc(NC(=O)c2ccccc2)n(-c2nc3ccccc3n2C)n1 | 28.6 |
| COc1ccc(-n2nc(C(=O)NCC(=O)Nc3cccc(OC)c3)c3ccccc3c2=O)cc1 | 31.1 |
| CCCn1nc(C(=O)Nc2nc(-c3ccccn3)cs2)c2ccccc2c1=O | 81.9 |
| O=C(Nc1nccs1)c1nn(-c2ccccc2)c(=O)c2ccccc12 | 28 |
| COCCCNC(=O)c1ccc(Cn2c(=O)c3ccccc3n(Cc3ccccc3C#N)c2=O)cc1 | 25.3 |
| Cc1cc(NC(=O)c2ccccc2C(F)(F)F)n(-c2nc3ccccc3[nH]2)n1 | 89.3 |
| Cc1ccc(Cl)cc1Nc1nc(-c2sc(NC(=O)c3ccco3)nc2C)cs1 | 35.5 |
| COc1ccc(-n2nc(C(=O)NCC(=O)Nc3ccc(OC)c(OC)c3)c3ccccc3c2=O)cc1 | 69.4 |
| COc1ccccc1Nc1nc(-c2sc(NC(=O)c3ccco3)nc2C)cs1 | 51 |
| Cc1cc(NC(=O)c2ccccc2)n(-c2nc3ccccc3[nH]2)n1 | 21.2 |
